Several values for one entry are separate records, joined by “and”; a condition that tells them apart may be missing. Equal entries are not always repeated. In all, about 5,500 compounds went through this assay and about 2,000 (36%) were called active. Roughly 18% stayed inconclusive and do not appear here. Cut-off read from the data, not from the text of the source: active = normalized growth mostly below about 0.91 (no sharp cut-off); inconclusive = no clear call, values can overlap the other calls; inactive = mostly above about 0.92. The list shows a part of the results.
Experiment: chemical genetic growth profiling, strain panel (AID 1159580);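 note: tested at 20 µM; growth read once vehicle control cultures reached saturation at 30 °C; 1 = growth at the plate median or of vehicle wells; lower values mean less growth of the strain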
Conditions: S. cerevisiae deletion strains, growth OD

Measured: normalized growth

CCOC(=O)c1ccc(N)cc1
inactive: locus YAL021C, strain ccr4, hits give low values 1.03 | locus YAL026C, strain drs2, hits give low values 1 | locus YAL030W, strain snc1, hits give low values 1.01 | locus YBL061C, strain skt5, hits give low values 0.999 | locus YBR009C, strain hhf1, hits give low values 0.98 | locus YBR021W, strain FUR4, hits give low values 0.998 | locus YBR023C, strain chs3, hits give low values 1.03 | locus YBR171W, strain sec66, hits give low values 1.03 | locus YBR229C, strain ROT2, hits give low values 0.999 | locus YBR231C, strain swc5, hits give low values 1 | locus YBR279W, strain paf1, hits give low values 1 | locus YCL011C, strain gbp2, hits give low values 0.987 | locus YCL016C, strain dcc1, hits give low values 1.01 | locus YCL029C, strain bik1, hits give low values 0.993 | locus YCL061C, strain MRC1, hits give low values 1.01 | locus YCL069W, strain vba3, hits give low values 0.993 | locus YCR088W, strain abp1, hits give low values 1.01 | locus YDL005C, strain med2, hits give low values 1.01 | locus YDL035C, strain GPR1, hits give low values 1.01 | locus YDL040C, strain nat1, hits give low values 1.01 | locus YDL074C, strain BRE1, hits give low values 0.994 | locus YDL101C, strain DUN1, hits give low values 0.993 | locus YDL185W, strain tfp1, hits give low values 0.994 | locus YDL192W, strain arf1, hits give low values 1.01 | locus YDR001C, strain nth1, hits give low values 0.999 | locus YDR069C, strain doa4, hits give low values 1.04 | locus YDR101C, strain arx1, hits give low values 1.01 | locus YDR137W, strain rgp1, hits give low values 1.01 | locus YDR150W, strain NUM1, hits give low values 0.993 | locus YDR159W, strain sac3, hits give low values 1 | locus YDR162C, strain NBP2, hits give low values 0.999 | locus YDR195W, strain ref2 1.09 | locus YDR297W, strain sur2, hits give low values 1.01 | locus YDR318W, strain mcm21, hits give low values 0.994 | locus YDR334W, strain swr1, hits give low values 1.02 | locus YDR335W, strain msn5, hits give low values 1.02 | locus YDR388W, hits give low values 0.989 | locus YDR392W, strain spt3, hits give low values 0.941 | locus YDR502C, strain sam2, hits give low values 0.987 | locus YEL003W, strain gim4, hits give low values 1.02 | locus YEL037C, strain rad23, hits give low values 1.01 | locus YEL061C, strain CIN8 (second series), hits give low values 1.04 | locus YEL061C, strain CIN8, hits give low values 1.01 | locus YER015W, strain faa2, hits give low values 1.01 | locus YER016W, strain bim1, hits give low values 0.972 | locus YER110C, hits give low values 0.995 | locus YER111C, strain swi4, hits give low values 1 | locus YER155C, strain BEM2 (second series), hits give low values 0.952 | locus YER155C, strain BEM2, hits give low values 1.01 | locus YER167W, strain BCK2, hits give low values 1 | locus YFR010W, strain ubp6, hits give low values 1.02 | locus YGL078C, strain dbp3, hits give low values 0.996 | locus YGL086W, strain mad1, hits give low values 0.993 | locus YGL167C, strain pmr1, hits give low values 1.03 | locus YGL173C, strain kem1, hits give low values 0.998 | locus YGL227W, strain vid30, hits give low values 1.02 | locus YGL240W, strain doc1, hits give low values 0.996 | locus YGL248W, strain PDE1, hits give low values 0.997 | locus YGL253W, strain hxk2, hits give low values 1.01 | locus YGR135W, strain pre9, hits give low values 0.99 | locus YGR252W, strain gcn5, hits give low values 0.959 | locus YHR013C, strain ard1, hits give low values 1.04 | locus YHR027C, strain rpn1, hits give low values 1.01 | locus YHR030C, strain SLT2, hits give low values 1.01 and 1.02 | locus YHR079C, strain IRE1 (second series), hits give low values 0.994 | locus YHR079C, strain IRE1, hits give low values 0.993 | locus YHR094C, strain hxt1, hits give low values 0.984 | locus YHR129C, strain ARP1, hits give low values 1 | locus YHR142W, strain chs7, hits give low values 0.963 | locus YHR200W, strain rpn10, hits give low values 0.989 | locus YIL066C, strain RNR3, hits give low values 1.02 | locus YIL073C, strain SPO22, hits give low values 0.943 | locus YIL125W, strain kgd1, hits give low values 0.991 | locus YIR030C, strain dcg1, hits give low values 0.997 | locus YJL092W, strain hpr5, hits give low values 1.02 | locus YJL095W, strain BCK1 (second series), hits give low values 1.01 | locus YJL095W, strain BCK1, hits give low values 0.995 and 0.999 | locus YJL115W, strain asf1, hits give low values 1.02 | locus YJL129C, strain trk1, hits give low values 1.04 | locus YJL134W, strain LCB3, hits give low values 1 | locus YJL154C, strain vps35, hits give low values 1.01 | locus YJL164C, strain tpk1, hits give low values 0.982 | locus YJL166W, strain qcr8, hits give low values 1.01 | locus YJL168C, strain set2, hits give low values 0.992 | locus YJL187C, strain SWE1 (second series), hits give low values 0.985 | locus YJR043C, strain POL32, hits give low values 1.02 | locus YJR066W, strain TOR1, hits give low values 0.966 | locus YKL009W, strain mrt4, hits give low values 0.976 | locus YKL068W, hits give low values 0.993 | locus YKL085W, strain MDH1 (second series), hits give low values 0.996 | locus YKL085W, strain MDH1, hits give low values 0.996 | locus YKL160W, strain elf1, hits give low values 1.02 | locus YKL190W, strain CNB1, hits give low values 0.988 | locus YKR001C, strain vps1, hits give low values 0.987 | locus YKR091W, strain srl3, hits give low values 1.01 | locus YLL001W, strain dnm1, hits give low values 1.01 | locus YLL026W, hits give low values 1.02 | locus YLL041C, strain sdh2, hits give low values 1.02 | locus YLR027C, strain aat2, hits give low values 1 | locus YLR039C, strain RIC1, hits give low values 1.01 | locus YLR058C, strain SHM2, hits give low values 0.999 | locus YLR102C, strain apc9, hits give low values 0.989 | locus YLR113W, strain HOG1, hits give low values 0.979 | locus YLR221C, strain rsa3, hits give low values 1.01 | locus YLR258W, strain gsy2, hits give low values 0.998 | locus YLR262C, strain YPT6 (second series), hits give low values 1.03 | locus YLR262C, strain YPT6, hits give low values 0.988 | locus YLR268W, strain sec22, hits give low values 0.991 | locus YLR320W, strain mms22, hits give low values 0.978 | locus YLR330W, strain CHS5, hits give low values 1.01 | locus YLR342W, strain FKS1 (second series), hits give low values 1.03 | locus YLR342W, strain FKS1, hits give low values 1 | locus YLR357W, strain rsc2, hits give low values 1.05 | locus YLR370C, strain arc18, hits give low values 1.01 | locus YLR371W, strain rom2, hits give low values 0.994 | locus YLR384C, strain iki3, hits give low values 1.02 | locus YLR418C, strain cdc73, hits give low values 0.988 | locus YML016C, strain PPZ1, hits give low values 1 | locus YML032C, strain rad52, hits give low values 0.995 | locus YML120C, strain ndi1, hits give low values 1.02 | locus YML124C, strain tub3, hits give low values 0.992 | locus YMR058W, strain fet3, hits give low values 1.03 | locus YMR078C, strain ctf18, hits give low values 0.998 | locus YMR125W, strain sto1, hits give low values 1.01 | locus YMR129W, hits give low values 1.01 | locus YMR205C, strain PFK2, hits give low values 1.01 | locus YMR223W, strain ubp8, hits give low values 0.997 | locus YMR231W, strain pep5, hits give low values 1.01 | locus YMR263W, strain SAP30, hits give low values 1 | locus YMR307W, strain GAS1, hits give low values 1.09 | locus YNL067W, strain RPL9B, hits give low values 0.975 | locus YNL071W, strain lat1, hits give low values 0.983 | locus YNL183C, strain NPR1, hits give low values 0.949 | locus YNL209W, strain ssb2, hits give low values 0.993 | locus YNL233W, strain BNI4, hits give low values 1.01 | locus YNL248C, strain rpa49, hits give low values 1 | locus YNL250W, strain rad50, hits give low values 0.983 | locus YNL271C, strain bni1, hits give low values 0.993 | locus YNL298W, strain CLA4, hits give low values 1.01 | locus YNL307C, strain MCK1, hits give low values 0.986 | locus YNL322C, strain KRE1 (second series), hits give low values 1.01 | locus YNR049C, strain mso1, hits give low values 1.02 | locus YNR052C, strain pop2, hits give low values 0.987 | locus YOL006C, strain TOP1, hits give low values 1.03 | locus YOL012C, strain htz1 0.986 | locus YOL147C, strain pex11, hits give low values 0.993 | locus YOR001W, strain rrp6, hits give low values 1.02 | locus YOR061W, strain CKA2, hits give low values 0.996 | locus YOR069W, strain VPS5, hits give low values 0.998 | locus YOR070C, strain gyp1, hits give low values 0.989 | locus YOR080W, strain dia2, hits give low values 1.03 | locus YOR083W, strain WHI5, hits give low values 1.01 | locus YOR106W, strain vam3, hits give low values 1.02 | locus YOR136W, strain idh2, hits give low values 0.98 | locus YOR144C, strain elg1, hits give low values 0.997 | locus YOR184W, strain ser1, hits give low values 0.991 | locus YOR231W, strain MKK1, hits give low values 0.989 | locus YOR265W, strain rbl2, hits give low values 1.01 | locus YOR270C, strain vph1, hits give low values 0.973 | locus YOR290C, strain snf2, hits give low values 0.988 | locus YOR316C, strain cot1, hits give low values 0.989 | locus YPL051W, strain arl3, hits give low values 1.02 | locus YPL055C, strain LGE1, hits give low values 1 | locus YPL078C, strain atp4, hits give low values 1.03 | locus YPL106C, strain sse1, hits give low values 0.946 | locus YPL240C, strain hsp82, hits give low values 1.02 | locus YPL241C, strain CIN2, hits give low values 1 | locus YPL256C, strain CLN2, hits give low values 0.983 | locus YPR119W, strain clb2, hits give low values 0.99 | locus YPR141C, strain kar3, hits give low values 0.999 | locus YPR163C, strain tif3, hits give low values 1 | locus YPR167C, strain met16, hits give low values 0.996 | strain wtn01, hits give low values 0.997
